# According to ChEMBL document CHEMBL1157539, “Thousands of chemical starting points for antimalarial lead identification” (Nature, 2010):
# Tested on: HepG2
# Assay: GSK_TCMDC: Percent inhibition of human HepG2 cell line. Test compounds present at 10uM.
# Type: functional
row,Structure (SMILES),Inhibition [%]
1,COc1ccc(Cl)cc1N1CCN(CCCNC(=O)c2ccc(-c3nc4cc(Cl)c(F)cc4[nH]3)cc2)CC1,3
2,Fc1cccc(Cl)c1-c1nc(NCCC(c2ccccc2)c2ccccc2)no1,4
3,COc1ccc2nccc(N3CCC(NCCNCc4ccc5c(n4)NC(=O)CO5)C3)c2n1.Cl (stereo not drawn),0
